Test results: PubChem BioAssay (NCI)
About 79,000 compounds went through this panel and 15% of them were active in at least one assay; those are over-represented in the sample as a whole. Unmarked numbers belong to inactive results. Activity calls are given as the source filed them. Cut-off read from the data, not from the text of the source: active = growth inhibition above about 70%; inactive = the rest. Where a SMILES comes first, the peptide text is derived from it. [ ]: non-standard residue; d: D form. The star is where a group is joined. ONb = O=[N+]([O-])c1ccc(CO*)cc1; AllylGly = C=CC[CH](N)C(=O)O; Boc = CC(C)(C)OC(=O)*

Tests used:
[1] = NCI Yeast Anticancer Drug Screen. Data for the rad50 strain (AID 155);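 note: 0% = growth of vehicle-only cultures of the same strain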; conditions: S. cerevisiae rad50 strain growth inhibition; at 50.0 µM; hits give high values
Summary of the method: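 Compounds were tested on a yeast strain with an engineered DNA damage repair alteration; the reported value is growth inhibition normalised to vehicle treatment.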

[2] = NCI Yeast Anticancer Drug Screen. Data for the mec2-1 strain (AID 157); conditions: S. cerevisiae mec2-1 strain, at 50.0 µM, hits give high values
Summary of the method: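 Test agents were screened against the mec2-1 yeast strain, with defined DNA repair or cell cycle alteration. Growth was scored as inhibition against vehicle-only controls.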

[3] = NCI Yeast Anticancer Drug Screen. Data for the sgs1 mgt1 strain (AID 161);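 note: 0% = growth of cultures given vehicle only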; conditions: S. cerevisiae sgs1 mgt1 strain, at 50.0 µM, hits give high values
Summary of the method: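 Test agents were incubated with a DNA-repair-mutant yeast strain. Growth was then read and compared against vehicle-treated controls.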

[4] = NCI Yeast Anticancer Drug Screen. Data for the cln2 rad14 strain (AID 165);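 note: 0% = growth equal to vehicle treated cultures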; conditions: S. cerevisiae cln2 rad14 strain, at 50.0 µM, hits give high values
Summary of the method: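 Growth of compound-exposed yeast (cln2 rad14 genotype) measured and expressed as inhibition relative to vehicle.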

[5] = NCI Yeast Anticancer Drug Screen. Data for the bub3 strain (AID 167); conditions: S. cerevisiae bub3 mutant strain, at 50.0 µM, hits give high values
Summary of the method: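 Growth of a checkpoint-deficient yeast mutant is measured after compound exposure. Values represent inhibition relative to vehicle.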

[6] = NCI Yeast Anticancer Drug Screen. Data for the mlh1 rad18 strain (AID 175); conditions: S. cerevisiae mlh1 rad18 strain growth inhibition; at 50.0 µM; hits give high values
Summary of the method: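 In this whole-cell yeast screen, a strain with altered DNA damage repair is challenged with compound, and its growth is measured against matched vehicle-treated controls.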

Row | Compound | growth inhibition [1] | growth inhibition [2] | growth inhibition [3] | growth inhibition [4] | growth inhibition [5] | growth inhibition [6]
1 | CC(=O)OC1C[C@@](C)(O)[C@@]23O[C@@H]2[C@@H]2O[C@]2(C)C3C2OC(=O)C(C)[C@H]12 (stereo not given in full) | -0.25% | -20.9% | -6.85% | 7.55% | -6.3% | -9.6%
2 | Cc1ccc(S(=O)(=O)NN(C)C(=O)c2ccccc2)cc1 | -5.95% | -0.75% | 3.05% | -25.2% | 22.8% | -9.05%
3 | CCC(=O)NC(Nc1cccc(F)c1C)(C(F)(F)F)C(F)(F)F | -22.4% | 23.4% | -37.4% | 14.7% | 7.25% | -5.5%
4 | N#CC(C(=O)CCCC(=O)Nc1ccccc1[N+](=O)[O-])c1ccc(Cl)cc1Cl (stereo not given) | -10.2% | -22.6% | -36.8% | -41.5% | 0.65% | -26.6%
5 | CCOC(=O)c1cnc(-n2[nH]c(C)c(CCO)c2=O)[nH]c1=O | -11.2% | -46.9% | -33.1% | -6.15% | -8.9% | -37%
6 | CCCCCc1c(C)[nH]n(C(N)=NCCSCc2nc[nH]c2C)c1=O | 31.5% | -0.8% | 35% | 22.4% | -22.5% | 25.2%
7 | CNc1ccc2c(c1)C(=O)c1ccccc1-2 | 11.1% | 14.4% | -5.55% | 19.9% | 1.35% | -11.4%
8 | O=S(=O)(Nc1ccc(Cl)cc1)c1ccc(F)cc1 | -9.45% | -15.8% | -11.6% | 11.9% | -29.1% | 3.95%
9 | Cc1ccc(NC(=O)c2ccccc2N)cc1 | -0.9% | -8.5% | -0.95% | -16.8% | -12.4% | 18%
10 | CCc1ccccc1O | 6.1% | -7.6% | 3.3% | -25% | -11.7% | 1.4%
11 | CC1CC(c2ccccc2)S(=O)(=O)O1 (stereo not given) | -5.9% | -4.3% | -3.7% | -12.2% | 35% | -9.95%
12 | O=NN(CCCl)C(=O)NC1c2cc(Cl)ccc2-c2c(Cl)cc(Cl)cc21 (stereo not given) | 84.3% (active) | 59.3% | 73.7% (active) | 48.5% | 22.8% | 86.5% (active)
13 | c1ccc2c(c1)ccc1cccc[n+]12 | -25.4% | -7.75% | -13% | -12.4% | -16.7% | -36.6%
14 | CCc1cc(C)cc(C(C)(C)C)c1 | 12.4% | -17.8% | 25.1% | 7.15% | -8.35% | 22%
15 | CSc1nc(NC2OC(CO)C(O)C(O)C2O)c(C=O)c(=O)n1C (stereo not given) | 10% | -0.8% | 10.3% | 4% | 2.45% | 7.75%
16 | CCC(CC)C(O)CCCN(C)C (stereo not given) | 33.6% | 21.8% | 31.2% | 12.8% | 1.65% | 24.1%
17 | Cc1cc(O)c(C(C)C)cc1N=Cc1ccccc1O | -38.4% | -23.6% | -58.2% | -29.7% | -21.6% | -5.8%
18 | C[N+](C)([O-])CCNC(=O)c1cccc2cc3ccccc3nc12 | -9.8% | -8.9% | -23.5% | 4.3% | 10.2% | -46%
19 | COc1ccc(C=C2C(=O)OC(C)(C)OC2=O)cc1OC | -6.7% | -8.85% | -8.5% | 30% | -23.8% | -4.85%
20 | Cc1ccccc1NC(=O)CS | 17.6% | 31.9% | 31.2% | -21% | 29.2% | 33.2%

Row | Compound | growth inhibition [1] | growth inhibition [2] | growth inhibition [3] | growth inhibition [4] | growth inhibition [5] | growth inhibition [6]
21 | O=C1c2cc([N+](=O)[O-])sc2C(=O)c2c([N+](=O)[O-])csc21 | 91% (active) | 93% (active) | 92.5% (active) | 91.4% (active) | 92.1% (active) | 91.3% (active)
22 | CC1CNC(=O)NC1=O.O.O.[NH2-].[NH2-].[Pt+4] (stereo not given) | 7.55% | 11.2% | -0.75% | -51% | -5.95% | -5.85%
23 | CCOc1ccc(NC(=O)Oc2ccc(-c3ccccc3)cc2)cc1 | 15.8% | 33.5% | 24.4% | -12% | 56.7% | 48.1%
24 | CSCCC(Nc1ncnc2nc[nH]c12)C(=O)O (stereo not given) | -9.7% | 3.05% | 3.6% | -12.7% | 0.9% | -9.5%
25 | CC(C)(C)OC(=O)c1c2ccccc2cc2ccccc12 | 21.9% | 12.4% | 14% | 14.2% | 12.1% | 10.3%
26 | C=CCC(NC(=O)OC(C)(C)C)C(=O)NC(CCC(=O)OCc1ccc([N+](=O)[O-])cc1)C(N)=O (stereo not given) (Boc-[AllylGly]-Glu(ONb)-NH2; configuration not given here) | -7.75% | -36.7% | -20.1% | 9.25% | -2.35% | -9.2%
27 | CC(C)C1CC[N-]CC1.CC(C)C1CC[N-]CC1.[Cl][Pt+2][Cl] | 82.6% (active) | 48% | 86.3% (active) | 18.9% | 36.6% | 75.4% (active)
28 | CCC/C(=N/O)C(=O)OCC | -3.4% | 14.9% | 6.4% | 6.25% | 4.4% | -4.6%
29 | Cc1cc(S(=O)(=O)Nc2cc(N)[nH]n2)c(SCc2nc(N)nc(N(C)C)n2)cc1Cl | 11.2% | 8.7% | -0.1% | 2.7% | 6.6% | 8.05%
30 | COc1ccc(CCNC(=S)NCCc2ccc(OC)c(OC)c2)cc1OC | -17.1% | -17.1% | 2.1% | 20.2% | 34.5% | -1.4%
31 | CNC(=O)OCc1c(COC(=O)NC)c(C)n(-c2ccccc2)c1C | 7.75% | -14.1% | -24.2% | -0.35% | -3.95% | -24%
32 | C/C=C(\C)c1cc(O)c(C)c2c1Oc1cc(O)c(Cl)c(C)c1C(=O)O2 | 92.5% (active) | 94.8% (active) | 93.9% (active) | 92.3% (active) | 93.5% (active) | 92.5% (active)
33 | Cc1cc(OC(=O)c2ccccc2)c(C)c(C)c1OC(=O)c1ccccc1 | 6.15% | -7.95% | 15.2% | 9.2% | 8.4% | 21.1%
34 | CSC#CC(Sc1c(Cl)c(Cl)c(Cl)c(Cl)c1Cl)=C(Sc1c(Cl)c(Cl)c(Cl)c(Cl)c1Cl)Sc1c(Cl)c(Cl)c(Cl)c(Cl)c1Cl | 2.55% | -0.8% | -1.7% | -3.6% | -0.6% | -15.5%
35 | Nc1cccc(SC2CC(=O)N(c3ccc4c(c3)OCO4)C2=O)c1 (stereo not given) | 90.4% (active) | 92.8% (active) | 91.5% (active) | 79.2% (active) | 91.7% (active) | 85.3% (active)
36 | CCOc1c(N=Nc2ccccc2)c(C)nn1C(N)=S | -55.9% | -24.6% | 9.95% | -40.9% | 0.4% | 3.4%
37 | O=C(O)CCc1ccccc1CC(=O)O | 12.8% | -9.95% | -10.8% | -10.1% | -12.3% | 13.2%
38 | N#Cc1ccc(N=NN2CCOC2)cc1 | 20.6% | 11.4% | -0.7% | 7.7% | 23% | 44.9%
39 | CCC1(CC)C(=O)NN(C(=O)c2ccccc2)C1=O | 19.3% | -20.1% | 28.4% | 13.6% | -4.45% | -43.4%
40 | CCCCSc1nc2c(=O)[nH][nH]c(=O)c2n1Cc1ccccc1 | 11.9% | 3.45% | 23.2% | 14.7% | -0.8% | 1.5%
